In all, about 320,000 compounds went through this assay and about 2,100 (0.66%) were called active. About 53% were inconclusive and are not listed. This is one part of a sample in which actives are shown more often than they occur. Calls follow the shape of the dose curve; as a rule, active = well fitted inhibition curve with a large enough effect in the signal ratio, with a control signal flat (not every such curve was filed as active); inconclusive = small, poorly fitted or top-dose-only effect, or effect the other way, or a change in a side signal; inactive = flat fitted curve, though single readings scatter; the % refers to the signal ratio.
test: qHTS Assay for Lipid Storage Modulators in Drosophila S3 Cells; conditions: BODIPY lipid droplet fluorescence, 18-24 h, cells fed with added oleic acid; cell number change: measured here: cell count max response; series mostly up to 46.1 µM;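 as to cell number change: cells counted by Cell Tracker Red CMTPX staining in the red channel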; as to lipid storage change, negative = inhibition: % is scaled to controls: 0 for no effect and ±100 for the full control effect
In short: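 Drosophila S3 cells got compounds at several concentrations plus oleic acid (400 uM solution). Laser-scanning cytometry with 488 nm excitation read lipid droplets at 500-530 nm and cells at 575-640 nm. Percent activity was relative to 20 uM Triacsin C.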
Potency is read from the fitted curve at half-maximal effect.

| Structure (SMILES) | Potency | cell number change [%] | lipid storage change, negative = inhibition |
| --- | --- | --- | --- |
| Cc1ccc(C(=O)NCCNC(=O)c2ccco2)cc1C | inactive | 19.6 | – |
| Cc1ccc(N(CC(O)CN2CCCCC2)S(=O)(=O)c2ccccc2)cc1 (centres undefined) | inactive | -15.7 | – |
| Cc1sc2ncnc(N=Nc3c(O)[nH]c4ccccc34)c2c1C | 20.6 µM (active) | -22 | – |
| O=[N+]([O-])c1cc2c(cc1Br)CCN2 | inactive | -0.505 | – |
| CCOCCCNC(=O)CN1C(=O)c2cccc3cccc1c23 | inactive | -5.29 | – |
| COc1ccc(S(=O)(=O)CCC(=O)Nc2ccc(OC)cc2OC)cc1 | inactive | -8.69 | – |
| COC(=O)c1ccc(Cc2ccccc2)o1 | 25.9 µM (active) | 0.155 | – |
| CC(=O)OCC(OC(C)=O)C(OC(C)=O)C(OC(C)=O)C(=O)Nc1ccccc1 (centres undefined) | inactive | 13.3 | – |
| CCOc1ccc(NC(=S)N2C3CCCC2CC(NC(=O)C2CC2)C3)cc1 (centres undefined) | inactive | 11.2 | – |
| N#CC1(NC(=O)COc2ccc(S(=O)(=O)N3CCCC3)cc2[N+](=O)[O-])CCCCC1 | inactive | -3.48 | – |
| Cc1cccc(Cc2c(C)[nH]c(=O)c(C#N)c2C)c1 | – | -1.36 | -17.3% [at 9.22 µM] (inactive) |
| COc1ccc(/C=C(\C#N)C(=O)c2c(C)[nH]c3ccccc23)cc1OC | inactive | – | – |
| CCOc1ccccc1OCCCNCc1ccccc1 | inactive | 2.07 | – |
| Cc1ccc(-c2ccc(=O)n(CCC(=O)N3CCN(Cc4ccccc4)CC3)n2)cc1 | inactive | – | – |
| O=C(CN(C(=O)c1csnn1)c1ccc(Cl)cc1)NCc1ccc2c(c1)OCO2 | inactive | 3.81 | – |
| CCOc1ccc(S(=O)(=O)NC2CCCC2)cc1 | inactive | 13.5 | – |
| CCC1CCCCN1C(=O)CNCC1CCCO1 (centres undefined) | inactive | 14.6 | – |
| Cc1c(OC(C)C(=O)NCc2ccncc2)ccc2c3c(c(=O)oc12)CCC3 (centres undefined) | inactive | -1.18 | – |
| Cc1cccc2cc3c(NC(=O)C(C)(C)C)nn(CC(C)C)c3nc12 | inactive | -9.6 | – |
| Cc1c(OC(C)C(=O)NCCCN2CCOCC2)ccc2c3c(c(=O)oc12)CCCC3 (centres undefined) | inactive | 8.4 | – |
| COc1ccc(S(=O)(=O)N(CC(=O)NCc2ccco2)c2ccccc2)cc1 | inactive | – | – |
| COCCCNC(=O)c1c(-c2ccccc2)noc1C | inactive | 19.6 | – |

| Structure (SMILES) | Potency | cell number change [%] | lipid storage change, negative = inhibition |
| --- | --- | --- | --- |
| Cc1ccccc1C1c2[nH]c3ccccc3c2C[C@H]2C(=O)N(C3CC3)CC(=O)N12 (some centres undefined) | inactive | -3.81 | – |
| CCOC(=O)c1cc(NC(=O)Cc2ccc(S(=O)(=O)N3CCOCC3)s2)cc(C(=O)OCC)c1 | 1.16 µM (active) | -15.4 | – |
| Cc1nn(Cc2ccc(Cl)cc2)c(C)c1NC(=O)C(c1ccccc1)c1ccccc1 | 23.1 µM (active) | -18.5 | – |
| O=C(CCNC(=O)N1CC(=O)Nc2ccccc21)Nc1ccc(Br)cc1F | inactive | -22.5 | – |
| CC1=NN(C(N)=S)C(=O)C1N=Nc1ccccc1O (centres undefined) | inactive | -20.1 | – |
| COc1ccc(S(=O)(=O)Nc2ccccc2C(=O)N2CCOCC2)cc1C | inactive | -5.26 | – |
| COc1ccccc1CNC(=O)COc1cc2c(c3oc(=O)cc(C)c13)CCC(C)(C)O2 | inactive | 5.31 | – |
| CCOC(=O)C1(Cc2cccc(Cl)c2)CCCN(C(=O)c2cc(C)n(C)n2)C1 (centres undefined) | inactive | 17.5 | – |
| COc1ccc(CCNC(=O)CSc2c[nH]c3ccccc23)cc1OC | inactive | 5.06 | – |
| c1cncc(-c2cn(C[C@H]3CC[C@@H]([C@@H]4CC[C@H](Cn5cc(-c6cccnc6)nn5)O4)O3)nn2)c1 | 14.6 µM (active) | 9.88 | – |
| CNC(=O)c1oc(-c2ccc(Cl)cc2)nc1C | 2.59 µM (active) | – | – |
| Cc1cnc(C(=O)OCC(=O)c2ccc(F)c(F)c2)cn1 | inactive | 6.94 | – |
| CCOC(=O)c1cc(C)sc1NC(=O)CN1CCN(C(=O)c2ccco2)CC1 | inactive | 16.2 | – |
| O=C(c1cnccn1)N1CCN(c2ccccc2F)CC1 | inactive | -10.1 | – |
| Cc1ccc(C(=O)Nc2ccc(C(=O)N/N=C/c3cccnc3)cc2)cc1 | inactive | 17.5 | – |
| Cn1c2ccc(Br)cc2c2nnc(SCC(=O)O)nc21 | inactive | – | – |
| CCc1nnc(NC(=O)CSc2nccn2-c2cccc(C)c2)s1 | inactive | 0.532 | – |
| COC(=O)c1ccccc1CSc1nsc(C)c1C#N | 9.2 µM (active) | 26.2 | – |
| COc1cccc(OCc2cc(C(=O)N3CCC(c4ccncc4)CC3)no2)c1 | 4.11 µM (active) | – | – |
| CCOC(=O)c1c(C)[nH]c(C(=O)CN2C(=O)NC3(CCCC3)C2=O)c1C | inactive | -4.44 | – |
| CCOC(=O)/C(N=O)=C(\O)C1CCN(C(=O)OCC)CC1 | inactive | 1.9 | – |
| O=C(NC1CCCC1)C(c1c(F)cccc1Cl)N(C(=O)c1csnn1)C1CC1 (centres undefined) | 16.4 µM (active) | -12.9 | – |

| Structure (SMILES) | Potency | cell number change [%] | lipid storage change, negative = inhibition |
| --- | --- | --- | --- |
| COCCCNC(=O)c1cccs1 | inactive | 12.5 | – |
| CCNC(=O)CSc1nc(-c2ccc(F)cc2)cs1 | inactive | 6.04 | – |
| CC(NC(=O)C1CCCN1S(=O)(=O)c1ccccc1)c1ccccc1 (centres undefined) | inactive | 4.49 | – |
| CC1Cc2ccccc2N1C(=O)CSc1ccccc1 (centres undefined) | inactive | -23.8 | – |
| Cn1cnc(S(=O)(=O)N2CCN(c3cccc(C(F)(F)F)c3)CC2)c1 | inactive | 3.98 | – |
| C=CCNC(=S)NNC(=O)C(CCCC)CC(O)COCC(C)C (centres undefined) | inactive | 6.35 | – |
| COc1cc(/C=C(/C(=O)c2cccs2)c2nc3ccccc3[nH]2)ccc1O | inactive | -19 | – |
| O=C(NC(Nc1nc2ccc([N+](=O)[O-])cc2s1)(C(F)(F)F)C(F)(F)F)c1ccccc1Cl | 5.8 µM (active) | -26.5 | – |
| CCc1ccc(CN2CCCC(CCC(=O)N3CCN(c4ccccn4)CC3)C2)o1 (centres undefined) | inactive | 5.55 | – |
| CCOC(=O)C1CCN(C(=O)c2ccc(N(C)S(=O)(=O)c3ccc(OC)cc3)cc2)CC1 | inactive | -4.35 | – |
| O=C1CCCN1CCCNS(=O)(=O)c1ccc(Cl)c(C(=O)N2CCOCC2)c1 | 23.1 µM (active) | -15.3 | – |
| O=C1CN(C(=O)c2ccccc2F)C(c2ccc(F)cc2)c2cc(Br)ccc2N1 (centres undefined) | inactive | -12.8 | – |
| O=C(NCc1ccc(F)cc1)c1cc2c(s1)CS(=O)(=O)C2 | inactive | -3.83 | – |
| COC(=O)CSc1nnc(CNS(=O)(=O)c2ccc(Cl)cc2)n1C | 20.6 µM (active) | -22.7 | – |
| COCCN1C(=O)N[C@@H](c2ccco2)C(C(C)=O)=C1C | inactive | 3.8 | – |
| COc1ccc(C)cc1NC(=O)C1CCCN(S(=O)(=O)c2cccc3cccnc23)C1 (centres undefined) | inactive | 19.9 | – |
| O=C(O)c1ccccc1C(=O)N1CCN(C(=O)c2ccccc2Cl)CC1 | inactive | 18.7 | – |
| Cn1c(CCN2CCN(c3ccccn3)CC2)nc2cc(NS(=O)(=O)c3ccccc3)ccc21 | inactive | 8.74 | – |
| CCCCN(C(=O)c1cccc(S(=O)(=O)N2CC(C)OC(C)C2)c1)c1c(N)n(CCCC)c(=O)[nH]c1=O (centres undefined) | inactive | 6.37 | – |
| CC(NC(=O)CN(c1ccc(Br)cc1)S(C)(=O)=O)c1ccccc1 (centres undefined) | inactive | 6.99 | – |
| CCc1cc[n+](C2=C([O-])c3ccccc3C(=O)/C2=N\S(=O)(=O)c2cccs2)cc1 | 1.84 µM (active) | 2.59 | – |

— PubChem BioAssay AID2685 (National Center for Advancing Translational Sciences (NCATS), 2010)
